In all, about 360,000 compounds went through this assay and about 1,500 (0.42%) were called active. No stated cut-off is given here; in the data, active means inhibition above about 8.5%; inactive means the rest. This excerpt belongs to a sample that is enriched for actives.
Tested on: HIV-1 gp120 / PG9 antibody interaction
Assay: binders of HIV-1 gp120 antibody PG9, primary screen, biochemical, TR-FRET (AID 624416)
Conditions: TR-FRET gp120-PG9 antibody binding; at 6.7 µM; stronger effect = higher value

Row | Compound | inhibition
1 | CC(=O)c1sc2nc(SCC(=O)N3CCCCC3)[nH]c(=O)c2c1C | 21.1% (active)
2 | COc1ccc(Cl)cc1NC(=O)Cn1nc(-c2ccc(C)cc2)n(C)c1=S | 11% (active)
3 | CN1CCc2nc(SC(C(=O)O)c3ccccc3)c(C#N)c(-c3cccs3)c2C1 (stereo unspecified) | 1.9% (inactive)
4 | COc1ccc(-c2csc(NC(=O)c3ccc(N4C(=O)CCC4=O)cc3)n2)cc1OC | 8.78% (active)
5 | CC(=O)C1=C(C)N(Cc2ccc(Cl)cc2)C(=S)NC1c1ccc(F)cc1 (stereo unspecified) | -2.38% (inactive)
6 | COC(=O)[C@]12C[C@H](CC(=O)NCCc3ccccc3OC)C(=O)N(Cc3ccccc3)C1=C[C@H](C(C)C)O[C@@H]2C1CC1 | -0.91% (inactive)
7 | CN1C(=O)C(Br)(Br)CC1c1cccnc1 (stereo unspecified) | -0.49% (inactive)
8 | Clc1cccc2c1C1CC2CCN1Cc1ccccc1 (stereo unspecified) | -1.15% (inactive)
9 | COc1ccc(-c2ccc3c(n2)CCCN3S(=O)(=O)c2ccc(C)cc2)cc1 | -0.15% (inactive)
10 | CCOc1cc(C2C(C(=O)OC)=CN(C3CCCC3)C=C2C(=O)OC)cc(Br)c1O | 62.6% (active)
11 | O=C(Oc1ccccc1)Oc1ccc2c(c1)oc(=O)c1ccccc12 | 28.2% (active)
12 | O=C(Nc1ccccc1F)c1ccccc1-c1ccccc1 | -1.32% (inactive)
13 | COc1ccc(CNS(=O)(=O)c2cc(Br)ccc2Br)cc1 | 0.06% (inactive)
14 | CCOC(=O)c1c(C)[nH]c(C(=O)OCC(=O)c2ccc(OC)cc2OC)c1C | 9.16% (active)
15 | CC(=O)c1cc(C#N)c(SCC(=O)Nc2nccs2)nc1C | 15.3% (active)
16 | O=C(NCc1ccc(Cl)cc1)c1cc(=O)nc2sc(-c3ccccc3)nn12 | -2.19% (inactive)
17 | CC(C)CNc1cccc2c1S(=O)(=O)N[C@H](CC(C)C)CO2 | -0.01% (inactive)
18 | CCOC(=O)C1CSCCS(=O)(=O)N1Cc1ccc(Cl)cc1 (stereo unspecified) | -1.82% (inactive)
19 | CCOC(=O)Cc1csc(NC(=O)CSc2nnc(-c3cccnc3)n2Cc2ccco2)n1 | -0.33% (inactive)
20 | O=C(COc1ccc2c3c(c(=O)oc2c1)CCCC3)NCC(O)c1ccccc1 (stereo unspecified) | 0.6% (inactive)
21 | CCN1C(=O)N[C@@H]2C[C@H](C(=O)N3CCCC3)[C@H](C)[C@H](c3ccccc3)C[C@@H]21 | -1.63% (inactive)

Row | Compound | inhibition
22 | C=CCOc1cccc(C2C(C(=O)c3ccc(C)o3)=C(O)C(=O)N2CCCn2ccnc2)c1 (stereo unspecified) | 11.1% (active)
23 | O=S1(=O)c2c(cccc2N2CCCC2)O[C@H](COCc2ccccc2)CN1C1CC1 | -1.25% (inactive)
24 | Cc1cc2c3ccccc3[nH]c(=O)n2n1 | 0.66% (inactive)
25 | COCc1cc(N2CCN(C(=O)OC(C)(C)C)C[C@@H]2C)ccc1N1CCN(Cc2ccccc2)[C@H](C)C1 | 0.37% (inactive)
26 | C[C@H](O)[C@@H]1C(=O)N2CCc3c([nH]c4c(-c5ccc6c(c5)OCO6)cccc34)[C@@H]2C[C@@H]1N(C)C(=O)c1ccco1 | -1.4% (inactive)
27 | COC(=O)C1=C(C(=O)OC)C2C=C(C(C)C)C1C(=O)C2(C)O (stereo unspecified) | -0.26% (inactive)
28 | COc1ccc(CCNC(=O)C2CCN(c3nn4c(=O)cc(C)nc4s3)CC2)cc1OC | 2.38% (inactive)
29 | Cc1[nH]c2ccccc2c1CC(=O)Nc1ccc(Nc2cccnc2)c(-c2cccc(Cl)c2)c1 | 0.12% (inactive)
30 | O=C(N=C1SC2CS(=O)(=O)CC2N1c1ccccc1)c1ccccc1 (stereo unspecified) | -0.55% (inactive)
31 | CC(C)[C@H]1COCCS(=O)(=O)N1Cc1ccccc1-c1cccc2c1sc1ccccc12 | -1.17% (inactive)
32 | O=C(Nc1ccn(Cc2ccccc2F)n1)c1ccc(COc2ccc(Cl)cc2Cl)o1 | 1.3% (inactive)
33 | O=C(CN1CCCCCC1)Nc1ccc(S(=O)(=O)N2CCCCC2)cc1 | -1.07% (inactive)
34 | Cc1nc2nc(SCC(=O)Nc3cccc(F)c3)[nH]c2cc1Br | -0.51% (inactive)
35 | Cc1ccc(F)c(NC(=O)CCOc2ccccc2C)c1 | -0.27% (inactive)
36 | CCn1c(SCC(=O)Nc2cc(C)ccc2C)nnc1-c1cnccn1 | 1.97% (inactive)
37 | Cc1ccc(-n2c(SCC(=O)N3CCC(C(=O)O)CC3)nc3ccccc3c2=O)cc1C | -0.77% (inactive)
38 | O=C(COC(=O)c1cc2c(s1)CCCC2)NCc1ccccc1Cl | -0.89% (inactive)
39 | O=C(Nc1c(Br)cc2c(c1Br)Cc1cc([N+](=O)[O-])ccc1-2)C(Cl)Cl | 17.5% (active)
40 | COC(=O)N1Cc2ccnnc2CC1c1ccccc1Br (stereo unspecified) | -0.32% (inactive)
41 | CCCCCCCCN1C(=O)[C@@H](CC(=O)N2CCN(C(=O)OCC)CC2)C[C@@]2(C(=O)OC)C1=C[C@H](C1CCCC1)O[C@@H]2C | -1.72% (inactive)
42 | Cc1ccc(NC(=O)N2c3ccccc3SC2c2ccco2)c(C)c1 (stereo unspecified) | 0.01% (inactive)

Row | Compound | inhibition
43 | NC(=O)c1ncn([C@@H]2O[C@H](C(=O)O)[C@@H](O)[C@H]2O)n1 | -0.47% (inactive)
44 | Cc1cc2c(nc1C)CCCN2C | -1.95% (inactive)
45 | CCc1ccc(C2=CC(=O)CC(C)(C)C2=O)cc1 | -0.98% (inactive)
46 | CCOC(=O)C1=C(C(=O)OCC)C2N(Cc3ccc(C#N)cc3)c3ccccc3[C@@]23C[C@@H](C(=O)OC)N(S(=O)(=O)c2ccc(F)cc2)C3=N1 (stereo partly specified) | -0.21% (inactive)
47 | Cc1c(C)n2c(SCC(=O)N3CCCC3)nnc2[nH]c1=O | -1.7% (inactive)
48 | Nc1ncnc2c1ncn2C1OC(CO)CC1O (stereo unspecified) | -0.46% (inactive)
49 | O=C(NCc1ccccc1)[C@H]1CCCN1C(=O)[C@H]1CCCN1C(=O)c1cc(F)cc(F)c1 | -2.57% (inactive)
50 | O=C(C1=C(O)C(=O)N(Cc2ccccc2)C1c1cccnc1)c1ccco1 (stereo unspecified) | 7.52% (inactive)
51 | Cc1nc(NC(=O)C(C)(C)C)sc1[N+](=O)[O-] | -0.45% (inactive)
52 | COc1ccc(NC(=O)CSc2nnc(Cc3ccccc3)c(=O)n2N)cc1 | -0.48% (inactive)
53 | CCCC(=O)Nc1cc(OCC)c(NC(=O)NC2CCCCC2)cc1OCC | -1.64% (inactive)
54 | NS(=O)(=O)c1ccc2nc(NC(=O)CS(=O)(=O)c3ccc(F)cc3)sc2c1 | -0.8% (inactive)
55 | COCCNc1nc(Nc2ccccc2Cl)c2sc(-c3ccccc3)cc2n1 | 1.58% (inactive)
56 | COC(=O)c1ccc(NC(=S)Nc2cccc(C)n2)cc1 | 17.4% (active)
57 | COc1cccc(-c2cc(CNC(=O)[C@@H](Cc3ccccc3)NC(=O)[C@H]3O[C@@H](n4cnc(C(N)=O)n4)[C@H](O)[C@@H]3O)no2)c1 | -2.73% (inactive)
58 | C=CC1=CCN(S(=O)(=O)C(C)(C)C)[C@@H]1CCO | 0.76% (inactive)
59 | N#Cc1ccccc1Sc1ccccc1C(=O)OCC(=O)NC1CCCCC1 | 33% (active)
60 | COc1cccc(CNC(=O)[C@H]2CCCN2C(=O)[C@H]2CCCN2C(=O)C2CCCCC2)c1 | 1.65% (inactive)
61 | CN1CCCCC(NC(=O)C(C)(C)C)C1=O (stereo unspecified) | -1.72% (inactive)
62 | COC(=O)c1cc2c(c3c4cc(F)ccc4n(S(=O)(=O)c4ccccc4)c13)C(=O)N(Cc1ccccc1OC)C2 | 0.8% (inactive)
63 | Cc1noc(C)c1NC(=O)Nc1ccc2c(c1)C(=O)N([C@H](C)CO)C[C@H](C)[C@H](CN(C)Cc1ccncc1)OCCCC[C@@H](C)O2 | 0.19% (inactive)

Row | Compound | inhibition
64 | COC(=O)c1ccc(CN2C(=O)[C@]3(OCCC=C[C@H]3C)c3c(Br)cccc32)cc1 | 0.64% (inactive)
65 | N#Cc1c(-c2cccs2)nc(SCC(=O)c2ccc(Br)cc2)[nH]c1=O | 23.5% (active)
66 | O=C(Nc1c(Cl)c(C2CC2)nn1-c1ccccc1)C(Cl)(Cl)Cl | 0.67% (inactive)
67 | COc1cccc(CNC(=O)c2cccnc2Sc2ccc(Cl)cc2)c1 | 14.9% (active)
68 | Cc1nn(C)cc1C(=O)Nc1ccccc1Br | -1.45% (inactive)
69 | Fc1cc(F)c2nc(Nc3nc4c(F)cccc4s3)sc2c1 | 12.7% (active)
70 | COc1ccc(C(=O)COC(=O)C(O)c2ccccc2)c(OC)c1 (stereo unspecified) | -2.12% (inactive)
71 | CCOc1ccc2nc(N3CCCN(C(=O)Nc4ccccc4C)CC3)c(C#N)cc2c1 | 1.36% (inactive)
72 | CC(C)[C@@H](C)/C=C/[C@@H](C)[C@H]1CC[C@@H]2[C@]1(C)CCC1[C@]23C=C[C@]2(C[C@@H](O)CC[C@]12C)N(c1ccc([N+](=O)[O-])cn1)O3 (stereo partly specified) | -1.14% (inactive)
73 | O=C(NCc1cccnc1)c1cccnc1Sc1ccc(Cl)cc1 | 0.54% (inactive)
74 | Cc1cc(N2CCN(C(=O)OC(C)(C)C)C[C@H]2C)ccc1N1CCN(Cc2ccccc2)[C@H](C)C1 | -1.9% (inactive)
75 | CC(C)C(=O)Nc1cccc(NC(=O)c2ccc([N+](=O)[O-])cc2Cl)c1 | -0.82% (inactive)
76 | COC(=O)C1=C(C)N(Cc2cccc(C(F)(F)F)c2)C(=NCc2ccccc2)NC1c1ccccc1C(F)(F)F (stereo unspecified) | 0.63% (inactive)
77 | CCCOc1ccc(C2C(C(=O)c3ccc(C)o3)=C(O)C(=O)N2CCCn2ccnc2)cc1 (stereo unspecified) | 54.6% (active)
78 | CCOC(=O)c1cccc(NC(=O)CCn2nnc3ccccc32)c1 | 1.35% (inactive)
79 | CC(=O)C1=C(C)N(Cc2ccccc2)C(=S)NC1c1cccc(Br)c1 (stereo unspecified) | -1.42% (inactive)
80 | O=C(C(=O)N1CCC(CNC(=O)c2cccnc2Cl)CC1)c1cccs1 | -0.43% (inactive)
81 | COC(=O)c1c(-c2ccc(OC)cc2)c2c(c3c4ccccc4n(S(=O)(=O)c4ccc(C)cc4)c13)C(=O)N(C)C2 | 0.17% (inactive)
